Bioassay records deposited in PubChem by National Center for Advancing Translational Sciences (NCATS).
TDP1 cell CPT – DT40-hTDP1 cell growth loss with CPT. chicken DT40 Tdp1-/-;hTDP1 cells + 20 nM CPT, ATP luminescence, 48 h. Potency, µM (highest dose often 46.2 µM), without a hit: top-dose activity change, negative = growth inhibition, actives largely listed as inhibitors. hit rate 12% among 420,000; note: potency is the fitted concentration of half-maximal effect; nearly all actives have a fitted effect of over 55% in size
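Cell growth measured by CellTiter-Glo luminescence after a minimum 48 h, 37 C compound exposure with 20 nM CPT in Tdp1-knockout DT40 cells stably expressing hTDP1, seeded 400/well; qHTS titration format.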
HT1080NT lethal – kills 2HG-producing HT-1080-NT fibrosarcoma cells; HT-1080-NT fibrosarcoma viability, CellTiter-Glo ATP luminescence, 48 h; Potency, µM (highest dose often 46.1 µM), for inactives: at the top dose activity, negative = less viability, usual class: cytotoxic; hit rate 1.6% among 360,000; AID 686970;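 note: NT is the 2HG producing partner of a matched IDH1 knockdown line; potency is the fitted concentration of half-maximal effect; 0% = DMSO-treated cells and -100% = media-only wells without cells; nearly all actives have a fitted effect of over 55% in size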
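A 48-hour cytotoxicity screen used HT-1080-NT cells plated 2 hours before compound delivery. ATP-based CellTiter-Glo luminescence measured viability, normalized to DMSO and no-cell controls.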
HT1080 IDH1KD tx – toxicity to HT-1080 IDH1 knockdown cells (counter line) | HT-1080 IDH1 knockdown viability, ATP luminescence, 48 h | Potency, µM (top dose mostly 46.1 µM), without a hit: at the highest dose activity, negative = toxicity, actives largely listed as cytotoxic | hit rate 2% among 360,000 | AID 686971;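 note: potency is the fitted concentration of half-maximal effect; 0% = DMSO wells and -100% = cell-free medium wells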
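Luminescent ATP read-out (CellTiter-Glo, 10 min at room temperature) after 48 h compound exposure at 37 °C gave viability of IDH1-knockdown HT-1080 cells. Activity was normalised to DMSO and cell-free wells, then fitted as concentration-response curves.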
TDP1 cell noCPT – qHTS for Inhibitors of human tyrosyl-DNA phosphodiesterase 1 (TDP1): qHTS in cells in absence of CPT | DT40 Tdp1-/- hTDP1 cells, no CPT, ATP luminescence, 48 h | Potency, µM (series often up to 46.2 µM), for the others: top-dose activity change, negative = growth inhibition, hits mostly inhibitors | hit rate 15% among 420,000; note: potency is the fitted concentration of half-maximal effect; nearly all actives have a fitted effect of over 55% in size
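No-CPT arm: Tdp1-/-;hTDP1 DT40 cells (400/well) plus compounds, incubated ≥48 hr at 37 °C. Readout CellTiter-Glo luminescence.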
IL1B secr inh – blocks inflammasome-driven IL-1 beta release | THP-1 LPS/ATP IL-1B secretion, AlphaLISA, 16 h; active compounds read low | activity change, % at 57.5 µM | hit rate 4.7% among 360,000; in the data active = activity change below about -50%; inconclusive = mostly about -30% to -49%
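Secreted IL-1B measured by AlphaLISA bead assay after 16 h compound exposure of THP-1 cells; compounds (final up to 57.5 uM) added 1 h before LPS (250 ng/mL) and ATP (1.25 mM) stimulation; lower signal means less secretion.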
The depositor's hits bear a star; ? = inconclusive; . = no result given. An excerpt weighted towards active compounds, which were near 19% of everything screened. Unless noted, calls come from the whole dose curve; as a rule, active = well fitted curve in the direction sought with a large enough effect; inconclusive = small, poorly fitted or top-dose-only effect, or another doubt; inactive = no such curve, though single readings can be large; an effect the other way counts as inactive or inconclusive. Unless noted, % is set by controls: 0 for no effect and ±100 for the full control effect.

SMILES	TDP1 cell CPT	HT1080NT lethal	HT1080 IDH1KD tx	TDP1 cell noCPT	IL1B secr inh
C=CCN(C(=O)CSc1nc2[nH]ncc2c(=O)n1-c1ccccc1OC)c1ccccc1	-22%	-12%	-23%	-16%	6
Cc1ncc2c(c1CNC(=O)c1cncs1)CCN(C(=O)c1ccsc1)C2	-9%	.	.	-1%	.
COc1ccc(C(CC(=O)c2ccccc2)CC(=O)c2ccccc2)cc1OC	18%	1%	-10%	-24%	0
Cc1ccccc1OCC(=O)Nc1ccc2nc(SCC(=O)N3CCCC3)sc2c1	16µM*	.	.	15µM*	.
Cc1cccc(N2CCN(C(=O)c3noc4c3COc3ccc(C)cc3-4)CC2C)c1 (centres undefined)	?	5%	9%	23µM*	-3
CCCSc1ccc2nc(-c3ccccc3)cn2c1	18µM*	12µM*	12µM*	16µM*	-4
Cc1cccc2sc(NC(=O)CCn3cccc3)nc12	5%	-10%	-19%	-24%	-52*
CCOC(=O)N1CCN(C(=O)COC(=O)CN(C)S(=O)(=O)c2ccc(NC(C)=O)cc2)CC1	3%	13%	9%	5%	13
Cc1ccc2nc(SCC(=O)Nc3cccnc3Cl)[nH]c2c1	11%	4%	1%	4%	-8
C[C@H](CSC(=O)c1ccccc1)C(=O)N1C[C@@H](Sc2ccccc2)C[C@H]1C(=O)O	-1%	.	.	-8%	.
CCOc1ccccc1N1CCN(C(=O)c2csc(C)c2CC)CC1	?	3%	1%	21µM*	?
COC(=O)c1cc2c(s1)-c1ccccc1OC2	1%	0%	13%	-24%	35
CCCCN(CC)CCCNC(=O)c1cn(-c2ccc(OC)cc2)c(=O)c2ccccc12	-5%	-2%	-2%	-5%	-11
CCC(CC)C(=O)Nc1ccc(OCc2cc(=O)n3c4c(sc3n2)CCCC4)cc1	-10%	.	.	-3%	.
CC(C)(C)OC(=O)N1CCC(NC(=O)c2[nH]cnc2C(=O)Nc2ccc(Br)cc2F)CC1	21µM*	10%	11%	18µM*	2
O=C(NCCc1csc(-c2ccc(F)cc2)n1)c1ccc(Br)o1	23µM*	.	.	?	.
Cc1ccc(-c2c[n+](Cc3cccc(Cl)c3)c3n2CCC3)cc1	0.92µM*	?	?	0.52µM*	-81*
COc1cc(/C=N/Nc2cccc3cccnc23)cc(OC)c1O	?	-12%	-13%	16µM*	?
CCOc1ccc(C2/C(=C(\O)c3ccc4c(c3)OCCO4)C(=O)C(=O)N2CCN2CCOCC2)cc1OCC (centres undefined)	-1%	-4%	5%	24%	-15
CCN(CC)c1ccc(N2C(=O)/C(=C/c3cccnc3)SC2=S)cc1	-29%	16%	2%	-27%	-16
Cc1ccc(Nc2nc(N3CCOCC3)c3ccccc3n2)cc1	21µM*	?	-25%	21µM*	-104*
CN(Cc1ccccc1)C(=O)c1ncn(C)c1C(=O)N(C)Cc1ccccc1	-12%	0%	8%	-25%	16
O=C(/C=C/c1cccc([N+](=O)[O-])c1)NCCSCc1ccc(Cl)cc1Cl	29µM*	-52%	?	23µM*	-75*
CCOc1ccccc1-c1nc(-c2cc3ccccc3nc2OC)no1	16µM*	-5%	-16%	23µM*	-5
O=C1C=CC(=O)N1CCCCCCN1C(=O)C=CC1=O	1.5µM*	?	?	2.1µM*	-98*
SMILES	TDP1 cell CPT	HT1080NT lethal	HT1080 IDH1KD tx	TDP1 cell noCPT	IL1B secr inh
CCOc1ccc(S(=O)(=O)N2CCCCC2)cc1NC(=O)Cc1cccc(C(F)(F)F)c1	?	-12%	-7%	?	36
Cc1ccc(S(=O)(=O)N2CC3C(=O)C[C@@H](c4ccccc4)N(S(=O)(=O)c4ccc(CCCOCCOCCNC(=O)OC(C)(C)C)cc4)C3CC2c2ccccc2)cc1 (some centres undefined)	?	?	18%	?	21
O=[N+]([O-])c1ccc(-c2csc(NN=C3CCCC3)n2)cc1	4.1µM*	?	-21%	10µM*	?
COc1ccc(OC)c(Cc2nnc(CCC(=O)NCc3ccc(C)s3)o2)c1	-3%	2%	14%	12%	15
C=CCN(c1ccc(C(=O)Nc2ccc(NC(C)=O)cc2)cc1)S(C)(=O)=O	?	1%	-3%	23µM*	28
CCN(CC)C(=O)c1cccc(-c2csc(C(O)(c3ccccc3)C(F)(F)F)n2)c1 (centres undefined)	?	23µM*	16µM*	16µM*	-4
CCOC(=O)c1cnc2c(OC)cccc2c1N1CC(C)CC(C)C1 (centres undefined)	12µM*	1%	0%	7.3µM*	45
Cc1csc2nc(COc3ccc(NC(=O)c4ccccc4F)cc3)cc(=O)n12	-5%	.	.	-20%	.
CCOC(=O)c1[nH]c(C)c(C(=O)N2CCN(c3cccc(Cl)c3)CC2)c1C	?	0%	?	?	-11
Cc1ccc(CSC2=NCCN2S(=O)(=O)c2ccc(F)cc2)cc1	?	-3%	-5%	?	29
CSCC[C@H](C=O)NC(=O)[C@H](CC(C)C)NC(=O)[C@H](CC(C)C)NC(C)=O	19µM*	.	.	15µM*	.
CCC1CC2CC(NC(C)=O)C1C2 (centres undefined)	0%	18%	6%	-4%	9
CC(=O)c1cccc(NC(=S)NCCCCc2ccccc2)c1	?	-3%	-33%	?	?
COc1ccc(C2CC(c3c(O)n(C4CCCCC4)c(=O)[nH]c3=O)=Nc3ccccc3S2)cc1 (centres undefined)	6%	.	.	7%	.
COc1cc(OC)cc(C(=O)c2c(C)c(C#N)c3ccccn23)c1	2.3µM*	?	12%	2.3µM*	30
COCn1c(=O)c2c(nc(SC3=NCCS3)n2Cc2ccccc2C)n(COC)c1=O	23µM*	11%	4%	?	-8
COc1ccc(NC(=O)CN(C)C(=O)c2ccc3[nH]c4c(c3c2)CC(C)CC4)cc1 (centres undefined)	-19%	-29%	-27%	23µM*	?
Cc1ccccc1C(=O)Nc1ccccn1	-1%	14%	8%	-17%	0
Cc1cccc(NC(=O)c2cn(-c3ccccc3)nc2-c2ccccc2)c1	?	-5%	1%	16µM*	-1
COc1ccc(NC(=O)CC2CC3CCC2C3)cn1 (centres undefined)	-7%	4%	-9%	-6%	-16
COC(=O)[C@H](CCSC)NC(=O)Cn1cnc(C(=O)Nc2ccc(C)c(C)c2)n1	-23%	-11%	-10%	-26%	16
CCOC(=O)[C@H]1[C@H]2COc3ccccc3[C@@H]2N2C(=O)c3ccc(Cl)cc3NC(=O)[C@@]12C	?	?	-6%	?	-67*
